About 79,000 compounds went through this panel and 15% of them were active in at least one assay; those are over-represented in the sample as a whole. The source made the active and inactive calls. Cut-off read from the data, not from the text of the source: active = growth inhibition above about 70%; inactive = the rest. *1 amine or outer side, *2 acyl side, *3 side chain or, on linkers, in order; H or OH if unused. Where a SMILES comes first, the peptide text is derived from it. Bridges are numbered along the chain shown (N, C = ends). Roman numbers before positions name the chains, in order. [ ]: non-standard residue; d: D form. Actinocin(1to9) = Cc1c2oc3c(C)ccc(C(=O)[*:2])c3nc-2c(C(=O)[*:1])c(N)c1=O; NMeV = CN[CH](C(=O)O)C(C)C; Sar = CNCC(=O)O
Tests used:
[1] = NCI Yeast Anticancer Drug Screen. Data for the rad50 strain (AID 155);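 note: 0% = growth of vehicle-only cultures of the same strain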; conditions: S. cerevisiae rad50 strain growth inhibition; at 50.0 µM; active compounds read high
In short: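 DNA repair mutant yeast, compound exposure, growth read-out; inhibition is taken relative to vehicle.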

[2] = NCI Yeast Anticancer Drug Screen. Data for the mec2-1 strain (AID 157); conditions: S. cerevisiae mec2-1 strain, at 50.0 µM, active compounds read high
In short: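 Readout is yeast growth inhibition, normalised to vehicle-treated controls, in the mec2-1 strain exposed to compound.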

[3] = NCI Yeast Anticancer Drug Screen. Data for the sgs1 mgt1 strain (AID 161);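 note: 0% = growth of cultures given vehicle only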; conditions: S. cerevisiae sgs1 mgt1 strain, at 50.0 µM, active compounds read high
In short: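 Compounds are added to genetically altered yeast, and growth is compared with cultures given vehicle alone to give percent inhibition.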

[4] = NCI Yeast Anticancer Drug Screen. Data for the cln2 rad14 strain (AID 165);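 note: 0% = growth equal to vehicle treated cultures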; conditions: S. cerevisiae cln2 rad14 strain, at 50.0 µM, active compounds read high
In short: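 Relative to vehicle controls, growth inhibition of compound-treated cln2 rad14 yeast was recorded.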

[5] = NCI Yeast Anticancer Drug Screen. Data for the bub3 strain (AID 167); conditions: S. cerevisiae bub3 mutant strain, at 50.0 µM, active compounds read high
In short: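 In this screen, a yeast mutant lacking normal mitotic checkpoint function is challenged with compound. Relative growth versus vehicle gives the inhibition value.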

[6] = NCI Yeast Anticancer Drug Screen. Data for the mlh1 rad18 strain (AID 175); conditions: S. cerevisiae mlh1 rad18 strain growth inhibition; at 50.0 µM; active compounds read high
In short: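 Test agents were incubated with a yeast strain of defined genotype (DNA damage repair defect). Inhibition of growth was derived by comparison with vehicle-exposed cultures.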

Measured: growth inhibition

O=C(O)CCCC(=O)CCCC(=O)O.[Pb]
inactive: [1] -20% | [2] -27.3% | [3] -11.7% | [4] -36.1% | [5] 2.05% | [6] -4.1%

O=NNc1cnc2ccccc2n1
inactive: [1] 48.5% | [2] -0.25% | [3] -9.75% | [4] -5.4% | [5] -38.2% | [6] 12.2%

O=[N+]([O-])NC1=NCCN1CCCl
inactive: [1] -17.2% | [2] -13.6% | [3] -4.6% | [4] -25.1% | [5] -12.6% | [6] 9.15%

O=P(Nc1ccc2ccccc2c1)(Nc1ccc2ccccc2c1)N(CCCl)CCCl
inactive: [1] -4.3% | [2] -3.5% | [3] 4.7% | [4] 4.2% | [5] -12.3% | [6] -12.8%

Cc1ncc(CNC(=O)N(CCCl)N=O)c(N)n1
inactive: [1] 0.45% | [2] -6.8% | [3] 6.3% | [4] -10.2% | [5] -4.2% | [6] 32.1%

CCOC(OCC)c1ccc2c(c1)OCO2
inactive: [1] 5.65% | [2] -5.75% | [3] 13.2% | [4] 4.7% | [5] -0.05% | [6] 11.8%

COC(=O)c1cncn1C(C)c1cccc2ccccc12 (centres undefined)
active: [1] 90.7% | [2] 91% | [3] 79.2% | [5] 88.2% | [6] 89.3%
inactive: [4] 59%

CC(C)NC(=O)N1C2C3CCC(C)(OC3(C)C)C21 (centres undefined)
inactive: [1] -16.5% | [2] -21.4% | [3] 3.7% | [4] -9.35% | [5] -14.9% | [6] -12.2%

[I][Ni][I].c1ccc([PH+](c2ccccc2)c2ccccc2)cc1.c1ccc([PH+](c2ccccc2)c2ccccc2)cc1
inactive: [1] 21% | [2] 38.4% | [3] 64% | [4] 17.6% | [5] 5.7% | [6] 48.7%

CC(=O)CP(=O)(O)O
inactive: [1] 23.3% | [2] -11.6% | [3] -0.15% | [4] -55.9% | [5] 10.1% | [6] -6.35%

CN1C(=O)c2ccccc2NC(=O)C12OC2c1ccccc1 (centres undefined)
inactive: [1] -0.1% | [2] 18% | [3] 11.3% | [4] 10.2% | [5] 18.2% | [6] 8.15%

CCOP(=O)(OCC)C(O)C(C)C (centres undefined)
inactive: [1] 3.5% | [2] 16.9% | [3] 5.2% | [4] -19.8% | [5] 7.5% | [6] 0.35%

COc1ccc(Oc2cc3c(cc2OC)CCN(C)C3)cc1
inactive: [1] 15.9% | [2] 7.7% | [3] 20.1% | [4] -0.6% | [5] -22.9% | [6] -6.6%

CCOP(=O)(O)OCC.[Y]
inactive: [1] 13.6% | [2] 7.3% | [3] 6.5% | [4] -16.8% | [5] 6.5% | [6] 11.2%

COc1ccc2c(c1)C1(C=N2)CCN(C(C)=O)CC1
inactive: [1] 3.25% | [2] -17.1% | [3] -16.4% | [4] 17.1% | [5] -9.75% | [6] -24.8%

O/N=C(/C(=N/O)c1ccccc1)c1ccccc1.O/N=C(/C(=N/O)c1ccccc1)c1ccccc1.[Ni]
inactive: [1] -10.2% | [2] -6.5% | [3] 5.05% | [4] -21.8% | [5] 2.15% | [6] -14.8%

Cn1cc(C(=O)C[n+]2ccccc2)c2ccccc21
inactive: [1] -20.4% | [2] -0.45% | [3] -18.3% | [4] 3.7% | [5] -30.1% | [6] -5.45%

Cn1c[n+](C)nn1
inactive: [1] -2.75% | [2] -12.8% | [3] -1.3% | [4] -29.1% | [5] -3.25% | [6] -18.2%

CCOP(=O)(OCC)N1C(C)C1C (centres undefined)
inactive: [1] -0.05% | [2] 2.8% | [3] 17.6% | [4] -8.3% | [5] 4.25% | [6] -4.75%

Clc1ccc(-c2ccccc2)cc1Cl
inactive: [1] 12.9% | [2] -12.5% | [3] -8.85% | [4] -0.8% | [5] 14.6% | [6] 1.9%

CCNCCc1ccc(N)cc1
inactive: [1] 5.05% | [2] -2.95% | [3] 0.8% | [4] -6.75% | [5] 1.85% | [6] -2.65%

Cn1cnc([N+](=O)[O-])c1C(=O)O (tested in a mixture with another compound)
inactive: [1] -18.2% | [2] -3.55% | [3] -6.65% | [4] -18.4% | [5] 27.3% | [6] -1%

CC(C)(C)c1ccc2c(cc[n+]3ccccc23)c1
inactive: [1] -9.05% | [2] -6.85% | [3] 2.05% | [4] 4.05% | [5] 2.35% | [6] -11.9%

C=CCOC(=O)C(Br)CC (centres undefined)
inactive: [1] 7.65% | [2] -3.2% | [3] -3.7% | [4] -6.25% | [5] 11.9% | [6] -14.5%

O=C1NC2(CCCC2)C(=O)N1CCCN(CCCl)CCCl
inactive: [1] 2.75% | [2] 12.9% | [3] 25.1% | [4] -37.3% | [5] 7.35% | [6] 3.2%

Cc1ccc2c(c1)N(CCCl)c1c(ccc3ccccc13)S2
inactive: [1] -6.55% | [2] -10% | [3] -6.55% | [4] -67.9% | [5] 22.2% | [6] -6.6%

COc1cc(C2c3[nH]c4ccccc4c3C[C@H]3COC(=O)N23)cc(OC)c1OC (some centres undefined)
inactive: [1] 62.6% | [2] 15.3% | [3] 57.5% | [4] 24.4% | [5] 54% | [6] -10.2%

C=C1OC(OC)CC(N=[N+]=[N-])C1O (centres undefined)
inactive: [1] -14.1% | [2] -2.9% | [3] -6.4% | [4] -5.3% | [5] 2.45% | [6] -15.6%

N#CC(C#N)=C(C#N)C#N
inactive: [1] 14.1% | [2] 4.6% | [3] 1.9% | [4] -25.9% | [5] 0.05% | [6] 6.25%

N#C[S-].N#C[S-].[Ni+2].c1ccc([PH+](c2ccccc2)c2ccccc2)cc1.c1ccc([PH+](c2ccccc2)c2ccccc2)cc1
inactive: [1] 35.5% | [2] 33.7% | [3] 50% | [4] 14.3% | [5] 34.2% | [6] 63%

CNCC(C)c1ccccc1OC (centres undefined)
inactive: [1] -9.6% | [2] -6.7% | [3] 2% | [4] 26.4% | [5] 13.3% | [6] -5.9%

CCC(C)C1NC(=O)C(NC(=O)c2c3nc4c(C(=O)NC5C(=O)NC(C(C)C)C(=O)N6CCCC6C(=O)N(C)CC(=O)N(C)C(C(C)C)C(=O)OC5C)ccc(C)c4oc-3c(C)c(=O)c2N)C(C)OC(=O)C(C(C)C)N(C)C(=O)CN(C)C(=O)C2CCCN2C1=O (centres undefined) (I: TIP[Sar][NMeV] / II: TVP[Sar][NMeV]; ester I:1-I:C, II:1-II:C; linker I:N-II:N via Actinocin(1to9); configuration not given here)
active: [1] 88% | [2] 92.2% | [3] 91.2% | [4] 88.3% | [5] 89.8% | [6] 85.7%

CCOP(=O)(OCC)C(N)Cc1c[nH]c2ccccc12 (centres undefined)
inactive: [1] 13.9% | [2] -5.85% | [3] -16.8% | [4] 16.4% | [5] 11.6% | [6] 4.9%

CCOC(=O)c1cc2c(cn1)[nH]c1ccccc12
inactive: [1] 41.2% | [2] 34.2% | [3] 43.4% | [4] 0% | [5] 26.9% | [6] 16.8%

O=C(CF)Nc1ccc([N+](=O)[O-])cc1
inactive: [1] -12.4% | [2] -7.25% | [3] -6.25% | [4] -15.7% | [5] 0.2% | [6] 9.1%

Nc1cc(N=Nc2ccc([As](=O)(O)O)cc2)ccc1O
inactive: [1] 7.95% | [2] 13.4% | [3] -5.2% | [4] 11% | [5] 16.6% | [6] 16.9%

CN(C)P(=O)(N(C)C)N(C)C.[CH3][Sn]([CH3])([Cl])[Cl]
active: [6] 82.2%
inactive: [1] 5.75% | [2] -1.2% | [3] 52.4% | [4] 49.9% | [5] 63.8%

C1=C[N-]c2c3c(ccc2=C1)=CC=C[N-]3.C1=C[N-]c2c3c(ccc2=C1)=CC=C[N-]3.C1=C[N-]c2c3c(ccc2=C1)=CC=C[N-]3.[Co+3].[O-][Cl+3]([O-])([O-])O
inactive: [1] -8.95% | [2] -16.4% | [3] -22.8% | [4] -26.1% | [5] -1.15% | [6] 8.2%

CC(=O)CCC(=O)O
inactive: [1] -7.05% | [2] 0.55% | [3] -39.2% | [4] 16.1% | [5] -7.25% | [6] -19.9%

Reference: PubChem BioAssay (NCI)
